In PubChem BioAssay (EPA / NIEHS) one finds outcome and AC50 data, which are given here for 33 molecules.

The structures appear in SMILES notation. Inconclusive results are not listed. The source made the active and inactive calls. The calls were made as follows: active = hit-call score of the fitted dose curve at least 0.9, where 1 is the maximum; inconclusive = response in the unintended direction; inactive = score below 0.9.

A short description of the assay: ACEA_ER_AUC_viability: ACEA Biosciences xCELLigence Real-Time Cell Analysis on Estrogen Receptor Agonism for Viability (AID 2283782).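 Also: continuous compound exposure with impedance area under curve over 80 h; hit means loss of impedance signal meaning reduced cell growth or viability.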 Summed up: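 T-47D human breast cells in phenol red-free RPMI1640 with 10% charcoal-stripped FBS were dosed with an 8-point 1:4 dilution series from 100 uM top final concentration, in duplicate. Impedance-based growth was followed for 80 h; AUC analysed versus DMSO.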
`C=CCOc1nc(OCC=C)nc(OCC=C)n1`: the outcome was inactive. For orientation: AC50 means the midpoint of the concentration-response curve, whichever way the signal moves. As for `O=C1CCCCCCCCCCOCCCCO1`, the AC50 is 55.4 µM (active). On the same count and under the same terms, then `CC(CCO)CCc1ccccc1` (stereo not drawn), with 50 µM (active). As for `CCCC(=O)OCCC(C)CCC=C(C)C` (stereo not drawn), the AC50 was 77.8 µM (active). In the case of `O=C(O)Cc1cccc2ccccc12`, the molecule was classed as inactive. `CCC(O)CO` (stereo not drawn): the AC50 was 26 µM (active). The same measure, in the same setting: then `Nc1ccc(F)c([N+](=O)[O-])c1`, with 26.5 µM (active); and `CC(=O)/C=C/C1=C(C)CCCC1(C)C`, with 9.92 µM (active). As to `Fc1c(F)c(F)c(Br)c(F)c1F`, the molecule was called inactive.

For `CCCCCOC(=O)CCC`, the molecule was classed as inactive. With `CCCCCNCCCCC`, the outcome was inactive.

As to `CC1=CC(=O)NS(=O)(=O)O1`, the call was inactive. On the same count and under the same terms, the entry for `CC(C)[C@H]1CC[C@@H](C)CC1=O` is “inactive”; for `COc1cccc(OC)c1` it is “inactive”. Take `CCCCC/C=C/C=C/C=O`: the concentration at half-maximal activity (AC50) was 81.1 µM (active). On the same count and under the same terms, then `CCCCCCOC(=O)CC`, with 23.9 µM (active). Consider `Clc1ccc(Cl)c(Cl)c1Cl`, for which the call was inactive. Still for that read-out and setting: then `NCCNCCN`, with “inactive”; and `O=c1[nH]nnc2ccccc12`, with “inactive”. On the same count and under the same terms, then `CC1(C)C(=O)N(Br)C(=O)N1Cl`, with “inactive”; and `Cc1cccc(C)c1[N+](=O)[O-]`, with “inactive”. On to `CCC(C)(O)CCC=C(C)C` (stereo not drawn), for which the AC50 was 79.1 µM (active). On to `COc1cc(C=O)ccc1OC(=O)C(C)C`, for which the outcome was inactive. On the same count and under the same terms, then `CCCCCCCCCC=O`, with “inactive”.

Consider `Nc1nc2ccc([N+](=O)[O-])cc2s1`, for which the concentration at half-maximal activity (AC50) was 50 µM (active). Consider `CC(=O)OCCC(C)CC(C)(C)C` (stereo not drawn), for which the outcome was inactive. In the case of `CC1=CCC(O)(C(C)C)CC1` (stereo not drawn), the outcome was inactive. In the case of `CC1COc2ccccc2N1C(=O)C(Cl)Cl` (stereo not drawn), the AC50 is 4.69 µM (active). Still for that read-out and setting: the figure for `CCCc1ccccc1O` is 64.2 µM (active). For the molecule `CC(C)(N)CO`, the molecule was classed as inactive.

As for `CCCC1CCC(=O)O1` (stereo not drawn), the molecule was called inactive. Consider `O=[N+]([O-])c1cc(C(F)(F)F)ccc1Cl`, for which the AC50 was 49.8 µM (active). Regarding `COc1ccc(NC(=O)CC(C)=O)cc1`, the molecule was classed as inactive.
